# Results published in PubChem BioAssay (NCI).
# About 79,000 compounds went through this panel and 15% of them were active in at least one assay; those are over-represented in the sample as a whole. Unmarked numbers belong to inactive results. Active and inactive are the calls of the source. Rule as the data show it: active = growth inhibition above about 70%; inactive = the rest.
# How the values were obtained:
# [1] = NCI Yeast Anticancer Drug Screen. Data for the wt1 strain (AID 149);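 also: 0% = growth of vehicle-treated wt1 cultures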; conditions: S. cerevisiae wt1 strain (SPY 50644) growth inhibition, active compounds read high
# How it was run: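 Growth inhibition read against vehicle controls after compound exposure of the wt1 yeast strain.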
# [2] = NCI Yeast Anticancer Drug Screen. Data for the rad50EPP+ strain (AID 151);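 also: 0% = growth of vehicle-treated control cultures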; conditions: S. cerevisiae rad50 mutant strain, active compounds read high
# How it was run: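 In this screen, rad50EPP+ yeast were exposed to compounds. Growth inhibition was scored against vehicle-treated controls.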
# [3] = NCI Yeast Anticancer Drug Screen. Data for the mgt1 strain (AID 153); conditions: S. cerevisiae mgt1 mutant growth inhibition, active compounds read high
# How it was run: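 mgt1 strain exposed; growth vs vehicle control recorded as inhibition.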
# [4] = NCI Yeast Anticancer Drug Screen. Data for the rad50 strain (AID 155);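 also: 0% = growth of vehicle-only cultures of the same strain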; conditions: S. cerevisiae rad50 strain growth inhibition, active compounds read high
# How it was run: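 Readout: growth inhibition relative to vehicle-treated cultures. Compound exposure was carried out in a genetically defined yeast strain deficient in DNA damage repair.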
# [5] = NCI Yeast Anticancer Drug Screen. Data for the mec2-1 strain (AID 157); conditions: S. cerevisiae mec2-1 strain, active compounds read high
# How it was run: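 Vehicle-treated cultures served as reference for growth inhibition of compound-exposed mec2-1 yeast.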
# [6] = NCI Yeast Anticancer Drug Screen. Data for the sgs1 mgt1 strain (AID 161);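 also: 0% = growth of cultures given vehicle only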; conditions: S. cerevisiae sgs1 mgt1 strain, active compounds read high
# How it was run: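 Read-out: growth inhibition vs vehicle controls. Cells: mutant yeast strain deficient in DNA damage repair.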
# [7] = NCI Yeast Anticancer Drug Screen. Data for the CLN2oe strain (AID 163);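 also: 0% = growth of vehicle-only control cultures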; conditions: S. cerevisiae CLN2oe strain, active compounds read high
# How it was run: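 Inhibition relative to vehicle-treated yeast is reported. Cells: strain with genetic alteration in cell-cycle control, grown with compound.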
# [8] = NCI Yeast Anticancer Drug Screen. Data for the cln2 rad14 strain (AID 165);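 also: 0% = growth equal to vehicle treated cultures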; conditions: S. cerevisiae cln2 rad14 strain, active compounds read high
# How it was run: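 Each compound was tested on cln2 rad14 yeast. Inhibition of growth was calculated against vehicle-exposed controls.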
# [9] = NCI Yeast Anticancer Drug Screen. Data for the bub3 strain (AID 167); conditions: S. cerevisiae bub3 mutant strain, active compounds read high
# How it was run: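 Readout: yeast growth inhibition, expressed relative to vehicle-only wells. The test organism is a mutant strain from a panel with lesions in DNA repair or checkpoint genes.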
# [10] = NCI Yeast Anticancer Drug Screen. Data for the wt2 strain (AID 169);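 also: 0% = growth of vehicle-treated yeast cultures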; conditions: S. cerevisiae wt2 strain growth inhibition, active compounds read high
# How it was run: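 Inhibition of yeast growth was determined after compound treatment, normalised to controls receiving only vehicle.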
# [11] = NCI Yeast Anticancer Drug Screen. Data for the sgs1 strain (AID 173);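 also: 0% = growth of vehicle-only control cultures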; conditions: S. cerevisiae sgs1 mutant, active compounds read high
# How it was run: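 Screen format: yeast with repair or checkpoint alterations, compound exposure, growth read relative to vehicle.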
# [12] = NCI Yeast Anticancer Drug Screen. Data for the mlh1 rad18 strain (AID 175); conditions: S. cerevisiae mlh1 rad18 strain growth inhibition, active compounds read high
# How it was run: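 Vehicle-treated cultures served as the reference for growth inhibition in a yeast strain carrying DNA damage repair alterations exposed to each compound.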
# [13] = NCI Yeast Anticancer Drug Screen. Data for the rad18 strain (AID 177); conditions: S. cerevisiae rad18 mutant growth inhibition, active compounds read high
# How it was run: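 Test articles were incubated with altered yeast defective in DNA damage repair. Results are given as inhibition of growth versus vehicle.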
# [14] = NCI Yeast Anticancer Drug Screen. Data for the rad14 strain (AID 159);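 also: 0% = growth of vehicle-treated control cultures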; conditions: S. cerevisiae rad14 strain growth inhibition, active compounds read high
# How it was run: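 Growth inhibition vs vehicle controls; genetically altered yeast strain (DNA damage repair defect) treated with test compounds.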
# [15] = NCI Yeast Anticancer Drug Screen. Data for the mlh1 strain (AID 171);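 also: 0% = growth of vehicle-treated control cultures of the same strain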; conditions: S. cerevisiae mlh1 strain growth inhibition, active compounds read high
# How it was run: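 Vehicle-normalised growth inhibition of a repair- or checkpoint-altered yeast strain following compound treatment.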
# [16] = at 5.0 µM (retest, dose inferred, filed as 0.5)
# [17] = at 50.0 µM (retest, dose inferred, filed as 5.0)
structure (smiles),measurement,setting,value
CC(C)(C(=O)NN)c1ccccc1,growth inhibition,[1]; at 1.2 µM,2%
same,growth inhibition,[1]; at 3.7 µM,9%
same,growth inhibition,[1]; at 11.0 µM,34%
same,growth inhibition,[1]; at 33.0 µM,52%
same,growth inhibition,[1]; at 100.0 µM,78% (active)
same,growth inhibition,[2]; at 1.2 µM,4%
same,growth inhibition,[2]; at 3.7 µM,25%
same,growth inhibition,[2]; at 11.0 µM,52%
same,growth inhibition,[2]; at 33.0 µM,68%
same,growth inhibition,[2]; at 100.0 µM,85% (active)
same,growth inhibition,[3]; at 1.2 µM,4%
same,growth inhibition,[3]; at 3.7 µM,10%
same,growth inhibition,[3]; at 11.0 µM,22%
same,growth inhibition,[3]; at 33.0 µM,54%
same,growth inhibition,[3]; at 100.0 µM,90% (active)
same,growth inhibition,[4]; at 1.2 µM,3%
same,growth inhibition,[4]; at 3.7 µM,5%
same,growth inhibition,[4]; [16],14%
same,growth inhibition,[4]; at 11.0 µM,22%
same,growth inhibition,[4]; at 33.0 µM,40%
same,growth inhibition,[4]; [17],99% (active)
same,growth inhibition,[4]; at 50.0 µM,52.9%
same,growth inhibition,[4]; at 100.0 µM,82% (active)
same,growth inhibition,[5]; at 1.2 µM,0%
same,growth inhibition,[5]; at 3.7 µM,1%
same,growth inhibition,[5]; [16],11%
same,growth inhibition,[5]; at 11.0 µM,24%
same,growth inhibition,[5]; at 33.0 µM,53%
same,growth inhibition,[5]; [17],95% (active)
same,growth inhibition,[5]; at 50.0 µM,9.5%
same,growth inhibition,[5]; at 100.0 µM,83% (active)
same,growth inhibition,[6]; [16],14%
same,growth inhibition,[6]; [17],98% (active)
same,growth inhibition,[6]; at 50.0 µM,14.9%
same,growth inhibition,[7]; at 1.2 µM,-7%
same,growth inhibition,[7]; at 3.7 µM,-1%
same,growth inhibition,[7]; at 11.0 µM,27%
same,growth inhibition,[7]; at 33.0 µM,51%
same,growth inhibition,[7]; at 100.0 µM,81% (active)
same,growth inhibition,[8]; [16],20%
same,growth inhibition,[8]; [17],88% (active)
same,growth inhibition,[8]; at 50.0 µM,55.5%
same,growth inhibition,[9]; at 1.2 µM,-3%
same,growth inhibition,[9]; at 3.7 µM,0%
same,growth inhibition,[9]; [16],-14%
same,growth inhibition,[9]; at 11.0 µM,34%
same,growth inhibition,[9]; at 33.0 µM,70% (active)
same,growth inhibition,[9]; [17],97% (active)
same,growth inhibition,[9]; at 50.0 µM,52%
same,growth inhibition,[9]; at 100.0 µM,94% (active)
same,growth inhibition,[10]; at 1.2 µM,1%
same,growth inhibition,[10]; at 3.7 µM,10%
same,growth inhibition,[10]; at 11.0 µM,28%
same,growth inhibition,[10]; at 33.0 µM,42%
same,growth inhibition,[10]; at 100.0 µM,83% (active)
same,growth inhibition,[11]; at 1.2 µM,0%
same,growth inhibition,[11]; at 3.7 µM,13%
same,growth inhibition,[11]; at 11.0 µM,41%
same,growth inhibition,[11]; at 33.0 µM,71% (active)
same,growth inhibition,[11]; at 100.0 µM,94% (active)
same,growth inhibition,[12]; [16],63%
same,growth inhibition,[12]; [17],99% (active)
same,growth inhibition,[12]; at 50.0 µM,62.9%
same,growth inhibition,[13]; at 1.2 µM,2%
same,growth inhibition,[13]; at 3.7 µM,8%
same,growth inhibition,[13]; at 11.0 µM,46%
same,growth inhibition,[13]; at 33.0 µM,70% (active)
same,growth inhibition,[13]; at 100.0 µM,92% (active)
CN(NC(=O)/C(=C/C=C/c1ccccc1)NC(=O)c1ccccc1)C1=C(Cl)C(=O)[N+](c2ccccc2)=CC1,growth inhibition,[1]; at 1.2 µM,0%
same,growth inhibition,[1]; at 3.7 µM,2%
same,growth inhibition,[1]; at 11.0 µM,15%
same,growth inhibition,[1]; at 33.0 µM,38%
same,growth inhibition,[1]; at 100.0 µM,40%
same,growth inhibition,[2]; at 1.2 µM,1%
same,growth inhibition,[2]; at 3.7 µM,7%
same,growth inhibition,[2]; at 11.0 µM,37%
same,growth inhibition,[2]; at 33.0 µM,69%
same,growth inhibition,[2]; at 100.0 µM,79% (active)
same,growth inhibition,[4]; at 1.2 µM,-4%
same,growth inhibition,[4]; at 3.7 µM,-1%
same,growth inhibition,[4]; [16],-3%
same,growth inhibition,[4]; at 11.0 µM,34%
same,growth inhibition,[4]; at 33.0 µM,63%
same,growth inhibition,[4]; [17],30%
same,growth inhibition,[4]; at 50.0 µM,58.1%
same,growth inhibition,[4]; at 100.0 µM,67%
same,growth inhibition,[5]; at 1.2 µM,0%
same,growth inhibition,[5]; at 3.7 µM,6%
same,growth inhibition,[5]; [16],-12%
same,growth inhibition,[5]; at 11.0 µM,16%
same,growth inhibition,[5]; at 33.0 µM,37%
same,growth inhibition,[5]; [17],2%
same,growth inhibition,[5]; at 50.0 µM,35.2%
same,growth inhibition,[5]; at 100.0 µM,49%
same,growth inhibition,[14]; at 1.2 µM,-1%
same,growth inhibition,[14]; at 3.7 µM,-4%
same,growth inhibition,[14]; at 11.0 µM,2%
same,growth inhibition,[14]; at 33.0 µM,13%
same,growth inhibition,[14]; at 100.0 µM,29%
same,growth inhibition,[6]; [16],-6%
same,growth inhibition,[6]; [17],8%
same,growth inhibition,[6]; at 50.0 µM,79.8% (active)
same,growth inhibition,[7]; at 1.2 µM,-1%
same,growth inhibition,[7]; at 3.7 µM,5%
same,growth inhibition,[7]; at 11.0 µM,19%
same,growth inhibition,[7]; at 33.0 µM,40%
same,growth inhibition,[7]; at 100.0 µM,44%
same,growth inhibition,[9]; at 1.2 µM,1%
same,growth inhibition,[9]; at 3.7 µM,11%
same,growth inhibition,[9]; [16],-5%
same,growth inhibition,[9]; at 11.0 µM,33%
same,growth inhibition,[9]; at 33.0 µM,53%
same,growth inhibition,[9]; [17],72% (active)
same,growth inhibition,[9]; at 50.0 µM,70.4% (active)
same,growth inhibition,[9]; at 100.0 µM,49%
same,growth inhibition,[10]; at 1.2 µM,-3%
same,growth inhibition,[10]; at 3.7 µM,0%
same,growth inhibition,[10]; at 11.0 µM,19%
same,growth inhibition,[10]; at 33.0 µM,42%
same,growth inhibition,[10]; at 100.0 µM,43%
same,growth inhibition,[15]; at 1.2 µM,2%
same,growth inhibition,[15]; at 3.7 µM,8%
same,growth inhibition,[15]; at 11.0 µM,37%
same,growth inhibition,[15]; at 33.0 µM,61%
same,growth inhibition,[15]; at 100.0 µM,63%
same,growth inhibition,[11]; at 1.2 µM,1%
same,growth inhibition,[11]; at 3.7 µM,5%
same,growth inhibition,[11]; at 11.0 µM,27%
same,growth inhibition,[11]; at 33.0 µM,70% (active)
same,growth inhibition,[11]; at 100.0 µM,69%
same,growth inhibition,[12]; [16],-2%
same,growth inhibition,[12]; [17],18%
same,growth inhibition,[12]; at 50.0 µM,84.4% (active)
